Rab9 promoter act: activators of Rab9 promoter. Huh7 Rab9 promoter-luciferase reporter, luminescence, 24 h. Potency, µM (titrated, usually from 9.22 µM), inactives show at the top dose activation, negative = inhibition, usual class: activators. 2.8% of 320,000 active. AID 485297; further: % of control where 0% means no effect; nearly all actives have a fitted effect of over 60% in size
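Cell-based reporter: Huh7 stable for Rab9 promoter-driven luciferase, plated in reduced-serum medium with 10% FBS at 1500 cells/well, compound-treated 24 h at 37 °C, luminescence read after 10 min reagent.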
SMN2 splice up: increases expression of the SMN2 splice variant. HEK293 SMN2-luciferase splicing reporter, luminescence, 30-36 h. Potency, µM (top dose mostly 46.1 µM), for the others: at the highest dose activity change, positive = activation, usual class: activators. 2.8% of 210,000 active. AID 1458; further: % of control where 0% means no effect; nearly all actives have a fitted effect of over 55% in size
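HEK293 cells carry an SMN2 […]–luciferase reporter in which exon 7 inclusion puts luciferase in frame. Cells were plated 10-12 h before compound addition, then incubated 30-36 h at 37C. ONE-Glo luminescence was read; sodium butyrate at 4.5 mM final served as control.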
NPC1 promoter act: NPC1 promoter activation; Huh7 NPC1 promoter luciferase reporter, 24 h; Potency, µM (series often up to 9.22 µM), for inactives: top-dose activation, hits mostly activators; 2.4% of 320,000 active; further: % of control where 0% means no effect; nearly all actives have a fitted effect of over 60% in size
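In 1536-well qHTS, Huh7 cells harboring an NPC1 promoter–luciferase construct received compound for 24 h; activation was quantified by luminescence following luciferase reagent addition.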
ELG1 genotox: genotoxicity induction in ELG1-luciferase HEK293T cells; Potency, µM (doses to about 46 µM), inactives show at the highest dose activity change, positive = activation, most hits filed as activators; 1.3% of 330,000 active; HEK293T ELG1-luciferase reporter, luminescence, 16 h; further: % of control where 0% means no effect; nearly all actives have a fitted effect of over 60% in size
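After overnight (16 hr) compound treatment at 37 °C, ELG1-luciferase HEK293T cells were lysed with ONE-Glo; luminescence quantified 30 min later at room temperature.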
FLuc counter: firefly luciferase modulation, counter-screen for miR-21 project | P08659 | purified FLuc, Km substrates, luminescence inhibition | Potency, µM (highest dose often 57.5 µM), without a hit: at the highest dose activity change, negative = inhibition, hits mostly inhibitors | 6.9% of 360,000 active | AID 588342;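 further: plate controls were vehicle for no effect and reference inhibitor for full effect; nearly all actives have a fitted effect of over 55% in size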
Target sequence (P08659 whole entry, looked up): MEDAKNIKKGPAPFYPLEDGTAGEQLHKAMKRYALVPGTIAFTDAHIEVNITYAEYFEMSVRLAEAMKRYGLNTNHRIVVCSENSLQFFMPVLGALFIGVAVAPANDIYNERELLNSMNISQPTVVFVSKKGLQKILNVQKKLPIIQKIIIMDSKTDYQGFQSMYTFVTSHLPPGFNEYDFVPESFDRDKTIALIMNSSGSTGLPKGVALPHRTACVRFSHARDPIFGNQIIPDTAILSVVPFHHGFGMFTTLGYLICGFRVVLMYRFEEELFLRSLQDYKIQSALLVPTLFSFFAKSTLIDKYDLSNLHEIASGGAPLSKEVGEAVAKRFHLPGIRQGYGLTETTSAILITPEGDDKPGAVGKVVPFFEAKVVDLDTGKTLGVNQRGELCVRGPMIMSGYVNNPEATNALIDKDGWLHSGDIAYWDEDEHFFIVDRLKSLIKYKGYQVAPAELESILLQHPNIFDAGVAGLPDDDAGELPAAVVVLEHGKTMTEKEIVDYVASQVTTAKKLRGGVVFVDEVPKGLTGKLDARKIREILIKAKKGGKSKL
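Purified P. pyralis luciferase, 10 nM final, with Km-level 10 uM D-luciferin and 10 uM ATP in 50 mM Tris acetate pH 7.5, 10 mM Mg acetate, 0.01% Tween-20, 0.05% BSA; 6-point qHTS titration about 60 µM downward; luminescence read.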
An asterisk follows results filed as active. Shown are actives, neighbours in structure and some others; about 7.4% of the full set was active somewhere. The call rests on the fitted dose curve; in most records, active means well fitted curve in the direction sought with a large enough effect; inconclusive means small, poorly fitted or top-dose-only effect, or another doubt; inactive means no such curve, though single readings can be large; an effect the other way counts as inactive or inconclusive. Potency means the concentration at half of the fitted maximal effect.

How did Cc1ccc(C2=NC(c3ccc(F)cc3)=Nc3ccc(C)cc3N2)cc1 do in these assays?
SMN2 splice up: 9%; FLuc counter: -1%

How did CN(C)c1ccc(NC(=O)Nc2cccc(Cl)c2)cc1 do in these assays?
Rab9 promoter act: 1.8µM*; SMN2 splice up: 13µM*; NPC1 promoter act: 2.2µM*; ELG1 genotox: inconclusive; FLuc counter: 1.3µM*

What do the screens show for `Cc1sc(NC(=O)C2=COCCO2)nc1-c1ccc(Cl)cc1`?
Rab9 promoter act: 21%; NPC1 promoter act: 5%; ELG1 genotox: 1%; FLuc counter: -11%

What do the screens show for `Cc1ccc(-n2ncc3c(=O)n(CC(=O)N4CCCCCC4)cnc32)cc1`?
Rab9 promoter act: 3%; SMN2 splice up: -25%; NPC1 promoter act: 2%; ELG1 genotox: 2%; FLuc counter: 17µM*

Results for Cc1cc(C)cc(NC(=O)NCc2noc3ccccc23)c1 ?
FLuc counter: -2%

Results for CN(C)C(=O)c1ccc2c(c1[N+](=O)[O-])C(=O)c1ccccc1C2=O ?
Rab9 promoter act: inconclusive; SMN2 splice up: 11µM*; NPC1 promoter act: inconclusive; ELG1 genotox: 8%; FLuc counter: 4%

How did CCN1CCN(CCC(=O)Nc2ccccc2OC)CC1 do in these assays?
Rab9 promoter act: 1%; SMN2 splice up: -8%; NPC1 promoter act: -1%; ELG1 genotox: 2%; FLuc counter: 1%

How did Cn1c(CCN2CCN(c3ccccc3)CC2)nc2cc(NC(=O)c3ccco3)ccc21 do in these assays?
Rab9 promoter act: 4.5µM*; SMN2 splice up: -14%; NPC1 promoter act: 5%; ELG1 genotox: -6%; FLuc counter: -13%

What do the screens show for `Cc1ccc(S(=O)(=O)N(Cc2cc3ccccc3[nH]c2=O)c2cccc(C)c2)cc1`?
Rab9 promoter act: -12%; NPC1 promoter act: -25%; ELG1 genotox: 0%; FLuc counter: -4%

Results for COc1ccc(CNc2ncnc3c2[nH]c2ccccc23)cc1 ?
Rab9 promoter act: -17%; NPC1 promoter act: -5%; ELG1 genotox: -8%; FLuc counter: inconclusive

What do the screens show for `Cc1ccc2onc(CC(=O)N(C)c3ccccc3)c2c1`?
FLuc counter: 4.8µM*

Results for Cc1cccc(NC(=O)c2cccc(S(=O)(=O)NCc3ccccc3)c2)n1 ?
Rab9 promoter act: -4%; NPC1 promoter act: -1%; ELG1 genotox: -1%; FLuc counter: 13%

How did CCn1c(SCc2nc3ccccc3s2)nnc1-c1ccccc1 do in these assays?
Rab9 promoter act: 1%; SMN2 splice up: -3%; NPC1 promoter act: 3%; ELG1 genotox: 13µM*; FLuc counter: 15µM*

What do the screens show for `Cc1ccc(C)n1-c1ccc(-c2ccn[nH]2)cc1`?
Rab9 promoter act: inconclusive; SMN2 splice up: 13µM*; NPC1 promoter act: inconclusive; ELG1 genotox: inconclusive; FLuc counter: 12µM*

Results for Cc1ccc(C=Nc2ccc(N(C)C)cc2)o1 ?
Rab9 promoter act: 8%; SMN2 splice up: -7%; NPC1 promoter act: 7%; ELG1 genotox: 21µM*; FLuc counter: 0.27µM*

How did Cc1cc(NC(=O)c2ccccc2Cl)ccc1NC(=O)c1ccccc1Cl do in these assays?
Rab9 promoter act: 17%; NPC1 promoter act: 17%; ELG1 genotox: -1%; FLuc counter: 12µM*

How did Cc1cc(C)c(C#N)c(SCc2ccccc2[N+](=O)[O-])n1 do in these assays?
Rab9 promoter act: 0%; SMN2 splice up: -22%; NPC1 promoter act: -1%; ELG1 genotox: 1%; FLuc counter: -13%

Results for Clc1ccc(OCc2nnc(-c3ccccc3Br)o2)cc1 ?
Rab9 promoter act: 13%; SMN2 splice up: 2%; NPC1 promoter act: 10%; ELG1 genotox: 7%; FLuc counter: inconclusive

How did FCCCOc1ccc(-c2nccc(-c3ccc(F)cc3)n2)cc1 do in these assays?
Rab9 promoter act: 1%; SMN2 splice up: 5%; NPC1 promoter act: -1%; ELG1 genotox: 1%; FLuc counter: 24µM*

How did Cc1ccc(Cl)cc1N1CCN(C(=O)Cn2ncc3c4ccccc4n(C)c3c2=O)CC1 do in these assays?
SMN2 splice up: 12%; FLuc counter: -11%

How did Cc1ccc(N=CC2=C(O)CC(C)(C)CC2=O)nc1 do in these assays?
Rab9 promoter act: 1%; SMN2 splice up: -9%; NPC1 promoter act: 0%; ELG1 genotox: 1%; FLuc counter: 24µM*

What do the screens show for `Cc1ccc(C(=O)NC2CCCCCCC2)c(Cl)c1`?
Rab9 promoter act: 0.32µM*; NPC1 promoter act: 0.32µM*; ELG1 genotox: 1.5µM*; FLuc counter: 0.76µM*

What do the screens show for `CSc1cc(C)c(OCC(=O)Nc2c(C)nn(C)c2C)c(C)c1`?
Rab9 promoter act: 1%; NPC1 promoter act: -2%; ELG1 genotox: -9%; FLuc counter: -1%

How did O=C(c1cc(-c2ccccn2)nc2ccccc12)N1CCN(c2ncccn2)CC1 do in these assays?
Rab9 promoter act: 11%; SMN2 splice up: 15%; NPC1 promoter act: -5%; ELG1 genotox: -7%; FLuc counter: inconclusive

What do the screens show for `CCOc1ccc(NC(=O)c2sc3ccccc3c2Cl)cc1`?
SMN2 splice up: -6%; FLuc counter: 0%

Results for Cc1cc(/C=C(\C#N)C(=O)Nc2ccccc2)c(C)n1-c1ccc(F)cc1 ?
SMN2 splice up: 2%; FLuc counter: 2.7µM*

What do the screens show for `O=C(/C=C/c1ccco1)NC(=S)Nc1ccccc1N1CCCC1`?
Rab9 promoter act: 14%; SMN2 splice up: -19%; NPC1 promoter act: 5%; ELG1 genotox: -7%; FLuc counter: 3%

Results for Nc1c(Cl)ncnc1N/N=C/c1ccc2ccccc2n1 ?
Rab9 promoter act: inconclusive; SMN2 splice up: -41%; NPC1 promoter act: inconclusive; ELG1 genotox: inconclusive; FLuc counter: 4.8µM*

What do the screens show for `CCCn1c(N)c(C(=O)COC(=O)CNC(=O)c2ccccc2OCC)c(=O)[nH]c1=O`?
Rab9 promoter act: -8%; NPC1 promoter act: -2%; ELG1 genotox: 4%; FLuc counter: 3%

Results for O=C(NNC(=O)c1ccccc1Cl)c1ccc2c(=O)n3c(nc2c1)CCC3 ?
Rab9 promoter act: 18%; NPC1 promoter act: 1%; ELG1 genotox: 3%

How did C=CCSC1=NC(=O)/C(=C/c2cccs2)S1 do in these assays?
Rab9 promoter act: -5%; SMN2 splice up: 20%; NPC1 promoter act: -8%; ELG1 genotox: inconclusive; FLuc counter: 19µM*

What do the screens show for `c1ccc(CCc2cc3ccccc3[nH]2)cc1`?
Rab9 promoter act: 1%; NPC1 promoter act: 17%; ELG1 genotox: 9%; FLuc counter: inconclusive

Assay outcomes as filed in PubChem.
